# Source: PubChem BioAssay (NCATS)
# Inconclusive results are not listed. Entries that show only a call come without a potency. Values without a mark were called inactive. Calls of active or inactive are those of the source. The call rests on the fitted dose curve; in most records, active means well fitted curve in the direction sought with a large enough effect; inconclusive means small, poorly fitted or top-dose-only effect, or another doubt; inactive means no such curve, though single readings can be large; an effect the other way counts as inactive or inconclusive.
# Tests used:
# [1] = target: Rap guanine nucleotide exchange factor 3 (Homo sapiens) (UniProt O95398); assay: Confirmatory qHTS for agonist of cAMP-regulated guanine nucleotide exchange factor 3 (EPAC1) (AID 1645881);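 further: EPAC1 catalysed release of BODIPY-GDP from Rap1B seen as fluorescence loss; nearly all actives have a fitted effect of over 75% in size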
# Sequence of Rap guanine nucleotide exchange factor 3 (Homo sapiens) (O95398 whole entry, looked up): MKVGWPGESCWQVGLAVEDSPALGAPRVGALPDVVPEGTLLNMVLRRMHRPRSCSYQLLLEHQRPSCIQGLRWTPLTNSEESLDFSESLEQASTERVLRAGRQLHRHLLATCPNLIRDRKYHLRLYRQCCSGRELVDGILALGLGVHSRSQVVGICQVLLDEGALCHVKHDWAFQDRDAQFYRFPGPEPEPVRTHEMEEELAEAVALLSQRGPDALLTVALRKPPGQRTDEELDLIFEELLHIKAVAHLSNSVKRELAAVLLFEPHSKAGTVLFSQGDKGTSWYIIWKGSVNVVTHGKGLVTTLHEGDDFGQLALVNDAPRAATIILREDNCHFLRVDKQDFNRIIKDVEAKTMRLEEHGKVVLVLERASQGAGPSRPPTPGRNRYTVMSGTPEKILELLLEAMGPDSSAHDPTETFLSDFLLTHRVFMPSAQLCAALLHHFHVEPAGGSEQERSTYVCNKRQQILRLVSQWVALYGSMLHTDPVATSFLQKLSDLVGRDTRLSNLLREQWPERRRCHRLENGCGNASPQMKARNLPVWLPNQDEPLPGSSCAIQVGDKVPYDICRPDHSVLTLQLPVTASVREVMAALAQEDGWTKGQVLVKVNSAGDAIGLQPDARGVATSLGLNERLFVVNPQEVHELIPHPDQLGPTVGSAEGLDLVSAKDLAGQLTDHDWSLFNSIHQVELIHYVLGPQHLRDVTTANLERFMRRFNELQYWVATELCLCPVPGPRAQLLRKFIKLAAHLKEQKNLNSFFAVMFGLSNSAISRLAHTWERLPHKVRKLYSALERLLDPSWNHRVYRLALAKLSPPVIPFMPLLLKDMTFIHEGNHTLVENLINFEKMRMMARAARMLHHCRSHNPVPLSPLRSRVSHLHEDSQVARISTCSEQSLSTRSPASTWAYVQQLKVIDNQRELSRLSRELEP
# [2] = target: Rap guanine nucleotide exchange factor 4 (Homo sapiens) (UniProt Q8WZA2); assay: Confirmatory qHTS for agonist of cAMP-regulated guanine nucleotide exchange factor 4 (EPAC2) (AID 1645884);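 further: nucleotide exchange releases bodipy-GDP from Rap1 and this lowers its fluorescence; nearly all actives have a fitted effect of over 65% in size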
# Sequence of Rap guanine nucleotide exchange factor 4 (Homo sapiens) (Q8WZA2 whole entry, looked up): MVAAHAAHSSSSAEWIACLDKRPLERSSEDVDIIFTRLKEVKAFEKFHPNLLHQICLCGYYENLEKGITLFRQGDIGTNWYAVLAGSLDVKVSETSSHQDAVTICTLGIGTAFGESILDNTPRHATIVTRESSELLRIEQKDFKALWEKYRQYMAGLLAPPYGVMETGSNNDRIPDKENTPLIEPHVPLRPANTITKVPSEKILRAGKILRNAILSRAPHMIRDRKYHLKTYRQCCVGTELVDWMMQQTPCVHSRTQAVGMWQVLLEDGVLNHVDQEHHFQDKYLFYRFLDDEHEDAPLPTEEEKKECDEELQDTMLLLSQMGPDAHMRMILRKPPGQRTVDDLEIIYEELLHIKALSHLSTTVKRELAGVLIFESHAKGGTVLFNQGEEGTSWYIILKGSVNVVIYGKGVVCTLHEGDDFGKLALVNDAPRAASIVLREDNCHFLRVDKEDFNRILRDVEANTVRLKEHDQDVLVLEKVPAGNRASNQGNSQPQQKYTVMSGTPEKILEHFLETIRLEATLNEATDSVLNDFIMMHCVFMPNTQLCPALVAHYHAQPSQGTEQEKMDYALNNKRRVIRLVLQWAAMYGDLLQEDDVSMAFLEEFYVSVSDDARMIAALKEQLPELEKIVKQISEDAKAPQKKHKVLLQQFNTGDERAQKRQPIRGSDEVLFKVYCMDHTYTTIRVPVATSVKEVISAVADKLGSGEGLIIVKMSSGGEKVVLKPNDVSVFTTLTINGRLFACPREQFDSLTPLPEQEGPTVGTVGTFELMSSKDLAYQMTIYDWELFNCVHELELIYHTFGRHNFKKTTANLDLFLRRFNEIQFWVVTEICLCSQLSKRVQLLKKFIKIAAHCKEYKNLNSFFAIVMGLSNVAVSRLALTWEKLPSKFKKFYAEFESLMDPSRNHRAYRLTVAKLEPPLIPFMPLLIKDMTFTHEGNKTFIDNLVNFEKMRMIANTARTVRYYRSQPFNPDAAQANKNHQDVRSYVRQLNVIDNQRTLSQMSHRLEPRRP
# [3] = target: Rap guanine nucleotide exchange factor 4 (Homo sapiens) (UniProt Q8WZA2); assay: Confirmatory qHTS for antagonist of cAMP-regulated guanine nucleotide exchange factor 4 (EPAC2) (AID 1645885); further: nearly all actives have a fitted effect of over 25% in size; further: potency means the concentration at half of the fitted maximal effect
# [4] = qHTS for Inhibitors of the vitamin D receptor (VDR): Hit Validation using a Texas Red Assay (AID 602201)
# In short: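 Fluorescence polarization (Ex 595/Em 615 nm) of Texas Red (7 nM) with 1.5 uM VDR-LBD and LG19078 (final concentrations). Compounds were incubated for 2 hours at room temperature.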
# [5] = target: Rap guanine nucleotide exchange factor 3 (Homo sapiens) (UniProt O95398); assay: Confirmatory qHTS for antagonist of cAMP-regulated guanine nucleotide exchange factor 3 (EPAC1) (AID 1645880); conditions: EPAC1 Rap1B-BODIPY-GDP exchange, fluorescence; activity, negative = inhibition: at 115 µM (top of the series); further: nearly all actives have a fitted effect of over 55% in size; further: potency means the concentration at half of the fitted maximal effect
# In short: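 Nucleotide exchange uses 100 nM EPAC1, 250 nM RAP1B-BODIPY-GDP and 50 uM GDP, with compounds in a concentration-titration series. After 5 min at room temperature, fluorescence (480 nm ex/540 nm em) is read every 5 min for 30 min. Data are normalized to control ATA and DMSO.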
# [6] = target: Rap guanine nucleotide exchange factor 3 (Homo sapiens) (UniProt O95398); assay: Counterscreen qHTS for antagonist of cAMP-regulated guanine nucleotide exchange factor 3 (EPAC1) (AID 1645888);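 further: fluorescence loss as bound BODIPY-GDP is released from Rap1B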
# In short: (§1)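 Measured: fluorescence of BODIPY-GDP bound to Rap1B, which falls as exchange proceeds. Conditions include 50 uM competing GDP, 5 and 30 min reads, and a later cAMP challenge for antagonist detection.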
# [7] = target: Rap guanine nucleotide exchange factor 3 (Homo sapiens) (UniProt O95398); assay: Counterscreen qHTS for agonist of cAMP-regulated guanine nucleotide exchange factor 3 (EPAC1) (AID 1645889); further: nearly all actives have a fitted effect of over 40% in size
# In short: as §1
# [8] = target: Tyrosyl-DNA phosphodiesterase 1 (Homo sapiens) (UniProt Q9NUW8); assay: Confirmation Assay for Inhibitors of Tyrosyl-DNA Phosphodiesterase (TDP1) (AID 489007); conditions: recombinant human TDP1 enzymatic activity, dose-response; further: potency means the concentration at half of the fitted maximal effect; nearly all actives have a fitted effect of over 40% in size
# Sequence of Tyrosyl-DNA phosphodiesterase 1 (Homo sapiens) (Q9NUW8 whole entry, looked up): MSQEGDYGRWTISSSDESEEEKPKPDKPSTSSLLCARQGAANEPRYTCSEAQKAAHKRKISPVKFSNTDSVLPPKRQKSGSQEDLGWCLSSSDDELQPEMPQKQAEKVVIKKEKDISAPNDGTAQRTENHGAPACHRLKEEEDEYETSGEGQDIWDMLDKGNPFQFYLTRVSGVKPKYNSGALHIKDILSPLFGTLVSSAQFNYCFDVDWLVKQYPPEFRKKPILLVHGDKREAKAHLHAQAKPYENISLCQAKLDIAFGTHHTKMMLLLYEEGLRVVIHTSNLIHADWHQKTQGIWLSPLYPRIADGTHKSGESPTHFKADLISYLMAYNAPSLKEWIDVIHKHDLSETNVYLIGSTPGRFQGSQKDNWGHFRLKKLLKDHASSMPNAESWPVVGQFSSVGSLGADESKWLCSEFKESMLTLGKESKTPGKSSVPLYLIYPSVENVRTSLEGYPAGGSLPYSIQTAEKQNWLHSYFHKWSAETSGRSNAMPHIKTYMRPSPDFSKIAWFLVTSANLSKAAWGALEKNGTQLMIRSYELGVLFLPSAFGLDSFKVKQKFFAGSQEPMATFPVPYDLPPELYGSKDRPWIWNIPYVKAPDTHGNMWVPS
# In short: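 Recombinant E. coli-expressed Tdp1 (1 nM final) was preincubated with compounds 15 min at room temperature, then reacted 5 min with 15 nM 5'-biotin/3'-phosphotyrosine-FITC DNA substrate; cleavage read as loss of AlphaScreen signal (10 ug/ml beads, 10 min).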
smiles,measurement,setting,value
c1ccc(-c2onc(-c3ccco3)c2-c2ccc3[nH]ccc3c2)cc1,Potency,[1],inactive
same,Potency,[2],inactive
CCOc1cc(S(=O)(=O)Nc2ccccc2CC)ccc1Cl,Potency,[1],inactive
same,activation,[2],"8.65% [at 17.1 µM, percent relative to cAMP agonist control]"
COc1ccc(SC[C@H](C)CN2CC[C@H](C(C)(C)C)CCC2=O)cc1,Potency,[1],inactive
same,Potency,[2],inactive
same,Potency,[3],35 µM (active)
Cn1c(SCC(=O)c2ccc3c(c2)Cc2ccccc2-3)nnc1-c1ccccc1,Potency,[1],inactive
same,activation,[2],"0% [at 17.1 µM, percent relative to cAMP agonist control]"
same,Potency,[3],inactive
Cc1ccc(NCc2nc3ccccc3n2CCOc2ccccc2)cc1,Potency,[1],inactive
same,Potency,[2],inactive
same,Potency,[3],inactive
N#CC(c1ccccc1)C(CC(=NO)c1ccccc1)c1ccccc1 (stereo not given),Potency,[1],inactive
same,Potency,[2],inactive
O=C(CCN1C(=O)/C(=C/c2ccc3c(c2)OCO3)SC1=S)Nc1ccc(C(=O)O)cc1,Potency,[1],inactive
same,Potency,[2],inactive
CCOC(=O)c1ccc(NC(=O)c2c(N)n(Cc3ccccc3)c(=O)[nH]c2=O)cc1,Potency,[1],inactive
same,Potency,[2],inactive
C/C(=N\Nc1ccc([N+](=O)[O-])cc1)c1ccc(O)cc1,Potency,[1],inactive
same,Potency,[2],inactive
same,Potency,[3],26.9 µM (active)
CCCCC[C@H](C)N1C[C@@H](COCc2ccccc2)Oc2cc(N3CCC[C@H]3C(N)=O)ccc2S1(=O)=O,Potency,[1],inactive
same,Potency,[2],inactive
Cc1cccc(N(C)S(=O)(=O)c2c[nH]c3ccc([N+](=O)[O-])cc23)c1,Potency,[1],inactive
same,Potency,[2],inactive
same,Potency,[3],inactive
Cn1cc([C@]2(O)C(=O)Nc3ccc(Br)cc32)c2ccccc21,Potency,[1],inactive
same,Potency,[2],inactive
CN(C)c1ccc(C(=O)Nc2sc(Nc3ccccc3)nc2C(N)=O)cc1,Potency,[1],inactive
same,Potency,[2],inactive
same,Potency,[3],inactive
CCOc1cc(/C=N/Nc2ccc(C(=O)O)cc2)ccc1OC(=O)c1ccccc1C,Potency,[1],inactive
same,Potency,[2],inactive
Cc1ccc(SCc2cc(=O)c3c(=O)n(-c4ccccc4)[nH]c3[nH]2)cc1,Potency,[1],inactive
same,Potency,[2],inactive
Cc1onc(-c2ccccc2Cl)c1C(=O)OCc1cnc(Cl)s1,Potency,[1],inactive
CC1CC(C)CN(C(=S)SCc2nc(N)nc(Nc3ccccc3)n2)C1 (stereo not given),Potency,[1],inactive
same,Potency,[2],inactive
CN(c1ccccc1)c1nc(N)c([N+](=O)[O-])c(N2CCCCC2)n1,Potency,[1],inactive
same,Potency,[2],inactive
Nc1ccc2ccc(O)cc2c1,Potency,[1],inactive
same,activation,[2],"14.1% [at 17.1 µM, percent relative to cAMP agonist control]"
same,Potency,[3],inactive
c1ccc(-c2onc(-c3ccco3)c2-c2ccc3c(c2)OCO3)cc1,Potency,[1],inactive
same,Potency,[2],inactive
Cc1ccc(Nc2nc3nonc3[nH]c2=O)cc1Cl,Potency,[1],inactive
same,Potency,[2],inactive
CCOc1cccc(CNc2ccc(O)cc2)c1OCc1ccc(Cl)cc1,Potency,[1],inactive
same,Potency,[2],inactive
same,Potency,[3],inactive
CC[N+](C)(C)c1ccc(/C=C/c2ccnc3ccccc23)cc1,Potency,[1],inactive
same,Potency,[2],inactive
CC(C)C[C@@H](COc1ccccc1)N1CCN(CCc2ccccc2)CCC1=O,Potency,[1],inactive
same,Potency,[2],inactive
Cc1ccccc1NS(=O)(=O)c1ccc2c3c(cccc13)C(=O)N2C,Potency,[1],inactive
same,Potency,[2],inactive
Cc1ccc(-c2cc(C(=O)Nc3ccncc3)c3ccccc3n2)cc1,Potency,[1],inactive
same,Potency,[2],inactive
O=[N+]([O-])c1c(Nc2ccccn2)cc(Cl)c2nonc12,Potency,[4],inactive
same,Potency,[5],inactive
same,Potency,[6],inactive
COc1ccc(C=C(C(C)=O)C(=O)c2ccccc2)cc1,Potency,[1],inactive
FC(F)(F)c1ccc(CSc2nccn2-c2ccccc2)cc1,Potency,[1],inactive
CCc1ccc(-c2cc(C)no2)cc1S(=O)(=O)N1CCC(C)CC1,Potency,[1],inactive
same,Potency,[2],inactive
O=C1CCCC2=C1CC(C(=O)OCc1ccccc1)C(=O)N2Cc1ccccc1 (stereo not given),Potency,[1],inactive
same,activation,[2],"0% [at 17.1 µM, percent relative to cAMP agonist control]"
same,Potency,[3],inactive
c1ccc(C(c2cccs2)c2c[nH]c3ccccc23)cc1 (stereo not given),Potency,[1],inactive
Cc1nc2c(OCc3ccc(OC(F)F)cc3)cccn2c1N(C)C(=O)CCC1CCCC1,Potency,[1],inactive
same,Potency,[2],inactive
same,Potency,[3],26.9 µM (active)
CCCCNC(=O)C[C@@H]1C[C@@]2(C(=O)OC)CCCCC=C2N(Cc2cccc3ccccc23)C1=O,Potency,[1],inactive
same,Potency,[2],inactive
CC1CCN(C2(O)C(=O)Nc3ccc(Br)cc32)CC1 (stereo not given),Potency,[5],inactive
same,Potency,[7],inactive
COc1ccc(C(=O)CC2(O)C(=O)N(Cc3cccc(C(F)(F)F)c3)c3ccccc32)cc1 (stereo not given),Potency,[1],inactive
same,Potency,[2],inactive
same,Potency,[3],inactive
O=C(O)c1ccc(COc2ccccc2/C=C2/NC(=O)N(c3cccc(Cl)c3)C2=O)cc1,Potency,[8],10 µM (active)
same,Potency,[5],37.9 µM (active)
same,Potency,[6],inactive
Cc1ccc(C2c3c(-c4cc(C)ccc4O)n[nH]c3C(=O)N2Cc2ccco2)cc1 (stereo not given),Potency,[1],inactive
same,Potency,[2],inactive
same,outcome,[3],inactive [at 12.7 µM]
Cc1cccc(CN2Cc3cccc4c3[C@H](C=CC4)CC2=O)c1,Potency,[1],inactive
same,Potency,[2],inactive
same,Potency,[3],44.1 µM (active)
CCOC(=O)C1=CN(Cc2cccc(F)c2)S(=O)(=O)NC1c1ccc(Br)cc1F (stereo not given),Potency,[1],inactive
same,Potency,[2],inactive
same,Potency,[3],inactive
O=C1NC[C@H](Cc2ccccc2)N(C[C@@H]2CCCN2C[C@H](Cc2ccc(O)cc2)N2C[C@H](Cc3ccc(O)cc3)N(CC3CCCCC3)C(=O)C2=O)C1=O,Potency,[1],inactive
same,activation,[2],"15.7% [at 17.1 µM, percent relative to cAMP agonist control]"
same,Potency,[3],inactive
